This note sets out measurements from PubChem BioAssay (EPA / NIEHS).

Molecules are shown by their SMILES. “And” between values parts separate entries of the source, which are not always exact repeats. Identical values can stand only once. The source holds several records for some structures; these can differ, active in one and inactive in another. The source made the active and inactive calls. The calls were made as follows: active = hit-call score of the fitted dose curve at least 0.9, where 1 is the maximum; inactive = score below 0.9.

Read-out in experiment [1]: Tissue plasminogen activator (tPA), PLAT (gene 5327)
The experiment is described as follows: BSK_BF4T_tPA: BioMAP Diversity Plus: BF4T Assay for Tissue plasminogen activator (tPA) Biomarker Activity (AID 2284272). Particulars: primary human bronchial epithelial cells with fibroblasts. The essentials:
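tPA level quantified by ELISA at 24 h post-treatment in bronchial epithelial/dermal fibroblast co-cultures, gain of signal scored against DMSO baseline. Parallel cultures stained with 0.1% SRB (560 nm) to flag overt cytotoxicity.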

Read-out in experiment [2]: Plasminogen Activator Inhibitor-1 (PAI1), SERPINE1 (gene 5054)
Put plainly: BSK_BF4T_PAI1: BioMAP Diversity Plus: BF4T Assay for Plasminogen Activator Inhibitor-1 (PAI1) Biomarker Activity (AID 2284273). Particulars: primary human bronchial epithelial cells with fibroblasts. As for the experimental part:
(§1) BSK_BF4T is a cell-based, multiplexed-readout assay that uses bronchial epithelial cells and dermal fibroblasts, a human vascular primary cell, with measurements taken at 24 hours after chemical dosing in a microplate: 96-well plate.BSK_BF4T_PAI1 is an assay component measured in the BSK_BF4T assay. It measures PAI-1 antibody related to regulation of gene expression using ELISA technology.Data from the assay component BSK_BF4T_PAI1 was analyzed at the endpoint, BSK_BF4T_PAI1, in the positive analysis fitting direction relative to DMSO as the negative control and baseline of activity. Using a type of binding reporter, gain or loss-of-signal activity can be used to understand protein changes. To generalize the intended target to other relatable targets, this assay endpoint is annotated to the 'cytokine' intended target family, where the subfamily is 'plasmogen activator inhibitor'.
(§2) The levels of cell surface (or secreted, indicated by the prefix "s") biomarker endpoints were measured by ELISA. Overt cytotoxicity to cells in confluent adherent cultures (all systems other than the BT system) was assessed by measuring total protein levels using sulforhodamine B (SRB) staining in parallel cultures at the time of biomarker measurements, indicated as SRB endpoints. For proliferation assays for adherent cell types, individual cell types are cultured at sub-confluence and relative cell numbers quantified by SRB staining at time points optimized for each system (48 h: 3C and CASM3C systems; 72 h: BT and HDF3CGF systems; 96 h: SAg system). SRB was performed by staining cells with 0.1% SRB after fixation with 10% TCA and reading wells at 560 nm.Viability and proliferation of PBMC (T cells) was quantified by Alamar Blue reduction for the SAg and BT systems. For PBMC viability (referred to as PBMC Cytotoxicity within the assay endpoint names), cells were plated (75,000/well in a 96-well plate) and then chemical samples added for 1 h before addition of activators, SEB and TSST-1 (20 ng/mL final concentration each). Cells were incubated for 90 h. Then, Alamar Blue (20 uL/well) (Invitrogen, Cat DAL1100) was added for 6 h, and the plates were read with a fluorescence microplate reader at 546/580 nm (excitation/emission). For PBMC proliferation, cells were plated and activated as above but incubated for only 16 h prior to addition of Alamar Blue. Plates were read after 6 h.

A short description of experiment [3]: BSK_BF4T_SRB: Viability Assessment in the BioMAP Diversity Plus: BF4T Assay (AID 2284274).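 As to AC50: measured 24 h after compound addition.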 Particulars: primary human bronchial epithelial cells with fibroblasts. The essentials:
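Co-culture of human bronchial epithelial cells and dermal fibroblasts (BioMAP BF4T) exposed 24 h. Total protein by sulforhodamine B staining (0.1% SRB after 10% TCA fixation, 560 nm) in parallel cultures; fitted vs DMSO.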

Read-out in experiment [4]: urokinase Plasminogen Activator (uPA), PLAU (gene 5328)
Put plainly: BSK_BF4T_uPA: BioMAP Diversity Plus: BF4T Assay for urokinase Plasminogen Activator (uPA) Biomarker Activity (AID 2284275). Particulars: primary human bronchial epithelial cells with fibroblasts. The essentials:
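Co-culture of human bronchial epithelial cells and dermal fibroblasts; uPA quantified by ELISA 24 hours after dosing, fitted relative to DMSO. Parallel SRB total-protein staining assessed overt cytotoxicity.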

Read-out in experiment [5]: Matrix Metallopeptidase 9 (MMP9), MMP9 (gene 4318)
Put plainly: BSK_BF4T_MMP9: BioMAP Diversity Plus: BF4T Assay for Matrix Metallopeptidase 9 (MMP9) Biomarker Activity (AID 2284276). The settings on record: primary human bronchial epithelial cells with fibroblasts. The method, then:
as §1, with “plate.BSK_BF4T_MMP9” for “plate.BSK_BF4T_PAI1”, “MMP-9” for “PAI-1”, “BSK_BF4T_MMP9” for “BSK_BF4T_PAI1”, “BSK_BF4T_MMP9,” for “BSK_BF4T_PAI1,”, “'protease'” for “'cytokine'”, “'matrix metalloproteinase'.” for “'plasmogen activator inhibitor'.”
as §2

Read-out in experiment [6]: Interleukin-8 (IL8), CXCL8 (gene 3576)
The experiment is described as follows: BSK_IMphg_IL8: BioMAP Diversity Plus: IMphg Assay for Interleukin-8 (IL8) Biomarker Activity (AID 2284277). The settings on record: primary human endothelial cells with macrophages. In outline: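 Co-culture of human venular endothelial cells and macrophages exposed to chemicals for 24 h; IL-8 quantified by ELISA and compared against the DMSO baseline, with SRB total-protein staining in parallel cultures for cytotoxicity.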

Read-out in experiment [7]: Intercellular Adhesion Molecule 1 (ICAM1), ICAM1 (gene 3383)
Put plainly: BSK_BE3C_ICAM1: BioMAP Diversity Plus: BE3C Assay for Intercellular Adhesion Molecule 1 (ICAM1) Biomarker Activity (AID 2284278). The settings on record: primary human bronchial epithelial cells. The method, then: BSK_BE3C is a cell-based, multiplexed-readout assay that uses bronchial epithelial cell, a human lung primary cell, with measurements taken at 24 hours after chemical dosing in a 96-well plate.BSK_BE3C_ICAM1 is an assay component measured in the BSK_BE3C assay. It measures ICAM-1 antibody related to regulation of gene expression using ELISA technology.Data from the assay component BSK_BE3C_ICAM1 was analyzed at the endpoint, BSK_BE3C_ICAM1, in the positive analysis fitting direction relative to DMSO as the negative control and baseline of activity. Using a type of binding reporter, gain or loss-of-signal activity can be used to understand protein changes. To generalize the intended target to other relatable targets, this assay endpoint is annotated to the 'cell adhesion molecules' intended target family, where the subfamily is 'Immunoglobulin CAM'.
as §2

Read-out in experiment [8]: Interferon-inducible T-cell alpha chemoattractant (ITAC), CXCL11 (gene 6373)
Put plainly: BSK_BE3C_ITAC: BioMAP Diversity Plus: BE3C Assay for Interferon-inducible T-cell alpha chemoattractant (ITAC) Biomarker Activity (AID 2284279). The settings on record: primary human bronchial epithelial cells. The essentials: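 ELISA read-out of I-TAC after 24 h chemical dosing of human lung primary bronchial epithelial cells; gain-of-signal fit vs DMSO baseline. Parallel SRB total-protein staining (0.1% SRB, 10% TCA fixation, 560 nm) assessed cytotoxicity.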

Read-out in experiment [9]: Interleukin-8 (IL8), CXCL8 (gene 3576)
Put plainly: BSK_BE3C_IL8: BioMAP Diversity Plus: BE3C Assay for Interleukin-8 (IL8) Biomarker Activity (AID 2284280). Particulars: primary human bronchial epithelial cells. The essentials:
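IL-8 signal gain, normalised to DMSO vehicle, was scored after a 24 h chemical exposure of primary human bronchial epithelial cells, with detection by ELISA.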

Read-out in experiment [10]: Epidermal growth factor receptor (EGFR), EGFR (gene 1956)
Put plainly: BSK_BE3C_EGFR: BioMAP Diversity Plus: BE3C Assay for Epidermal growth factor receptor (EGFR) Biomarker Activity (AID 2284281). The settings on record: primary human bronchial epithelial cells. The essentials: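 Compound is added to human bronchial epithelial cells, cells incubate 24 h, then EGFR is detected by ELISA. Values reflect positive-direction fitting relative to DMSO.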

In the case of `OCCC(F)(F)C(F)(F)C(F)(F)C(F)(F)C(F)(F)C(F)(F)F`, the result in experiment [1], in experiment [2], in [3], in experiment [4], in experiment [5] and in experiment [6] was inactive. In addition, the result in [7], in experiment [8], in [9] and in [10] was inactive.

Consider `NCC(F)(F)C(F)(F)C(F)(F)C(F)(F)C(F)(F)C(F)(F)C(F)(F)F`, for which the result in [1], in experiment [2], in experiment [3], in experiment [4], in experiment [5] and in [6] was inactive. Further, the result in experiment [7], in experiment [8], in experiment [9] and in experiment [10] was inactive.

As for `C[C@@H]1C[C@H]2[C@@H]3CCC4=CC(=O)C=C[C@]4(C)[C@@]3(F)[C@@H](O)C[C@]2(C)[C@@]1(O)C(=O)COP(=O)(O)O`, the outcome in experiment [1], in [2], in experiment [3], in [4], in experiment [5] and in [7] was inactive. Also, the result in experiment [8] and in experiment [10] was inactive. Also, the AC50 (commonly the concentration at which the activity in the assay is half-maximal) in experiment [6] was 309 nM (active) and 884 nM (active); in [9], 1.6 µM (active) and 182 nM (active).

`C=C(C)C(=O)OCCC(F)(F)C(F)(F)C(F)(F)C(F)(F)C(F)(F)C(F)(F)F`: the outcome in [1], in experiment [2], in experiment [3], in experiment [4], in experiment [5] and in [6] was inactive. Moreover, the outcome in experiment [7], in experiment [8], in experiment [9] and in experiment [10] was inactive.

In the case of `FC(F)(I)C(F)(F)C(F)(F)C(F)(F)C(F)(F)C(F)(F)I`, the AC50 in experiment [1] was 7.56 µM (active) [middle of 5 runs]; in experiment [2], 19.3 µM (active) [middle of 5 runs]; in experiment [3], 21.9 µM (active) [middle of 5 runs]; in experiment [4] it was 14.4 µM (active) [middle of 5 runs]; in [5], 18.9 µM (active) [middle of 5 runs]; in experiment [6], 47.1 µM (active) [middle of 4 runs]. For the same compound, the AC50 in experiment [7] is 32.3 µM (active) [middle of 5 runs]; in [8] it was 20.4 µM (active) [middle of 5 runs]; in experiment [9], 19.6 µM (active) [middle of 5 runs]. Further, the outcome in [6] was inactive.

`OCCC(F)(F)C(F)(F)C(F)(F)C(F)(F)C(F)(F)C(F)(F)C(F)(F)C(F)(F)F`: the half-maximal activity concentration (AC50) was 8.17 µM (active) and 7.72 µM (active) in experiment [1]; 23.8 µM (active) and 18.6 µM (active) in [2]; 27.2 µM (active) and 34.7 µM (active) in experiment [3]; 30 µM (active) and 17.7 µM (active) in [4]; 28 µM (active) and 16.3 µM (active) in experiment [5]; 30 µM (active) and 44.7 µM (active) in experiment [6]. Also, the AC50 is 22.2 µM (active) and 46.7 µM (active) in experiment [7]; 23.5 µM (active) and 18.4 µM (active) in experiment [8]; 12.3 µM (active) and 13.3 µM (active) in experiment [9]; 21.8 µM (active) in [10]. Further, the outcome in [10] was inactive.
